Rows were chosen to be rich in hits. Some 11% of all compounds tested hit in one or more screens of this group.
VDR inh: Inhibitors of the vitamin D receptor (VDR): qHTS | Vitamin D3 receptor (Homo sapiens), P11473 | VDR-SRC2-3 peptide fluorescence polarization, 2 h | Potency, µM, without a hit: max response, negative = inhibition, most hits filed as inhibitors | actives 0.93% (n = 400,000); also: % is scaled to controls: 0 for no effect and ±100 for the full control effect
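Compounds are added to VDR with labelled SRC2-3 coactivator peptide and held 2 h at room temperature. Inhibition of the VDR–peptide interaction is then read as a change in fluorescence polarization.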
BAZ2B inh: qHTS Assay for Inhibitors of BAZ2B | AlphaScreen BAZ2B-H3K14Ac peptide displacement | Potency, µM (top dose mostly 114 µM), for inactives: top-dose activity change, negative = inhibition, most hits filed as inhibitors | actives 4.4% (n = 360,000); also: % is scaled to controls: 0 for no effect and ±100 for the full control effect; nearly all actives have a fitted effect of over 60% in size
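Compounds, titrated to a top concentration of 110 uM, were incubated 30 min at room temperature with preformed BAZ2B/acetyl-K14 H3 peptide complex (50 nM each). Proximity signal was measured by AlphaScreen after 20 min with beads.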
JMJD2A Tudor: qHTS Assay for Inhibitors of JMJD2A-Tudor Domain; AID 504339, 2011; AlphaScreen JMJD2A-Tudor / H3K4me3 peptide binding; Potency, µM (highest dose often 114 µM), for inactives: at the highest dose activity change, negative = inhibition, most hits filed as inhibitors; Lysine-specific demethylase 4A (Homo sapiens), O75164; actives 4.4% (n = 390,000); also: % is scaled to controls: 0 for no effect and ±100 for the full control effect; nearly all actives have a fitted effect of over 50% in size
G9a block: qHTS Assay for Inhibitors of Histone Lysine Methyltransferase G9a. Histone-lysine N-methyltransferase EHMT2 (Homo sapiens), Q96KQ7. G9a H3K9 monomethylation, AlphaScreen, 2 h. Potency, µM (highest dose often 102 µM), without a hit: at the highest dose activity, negative = inhibition, hits mostly inhibitors. actives 8.8% (n = 350,000). AID 504332, 2011; also: % is scaled to controls: 0 for no effect and ±100 for the full control effect; nearly all actives have a fitted effect of over 75% in size
Target sequence (Q96KQ7 913-1193 limits assumed): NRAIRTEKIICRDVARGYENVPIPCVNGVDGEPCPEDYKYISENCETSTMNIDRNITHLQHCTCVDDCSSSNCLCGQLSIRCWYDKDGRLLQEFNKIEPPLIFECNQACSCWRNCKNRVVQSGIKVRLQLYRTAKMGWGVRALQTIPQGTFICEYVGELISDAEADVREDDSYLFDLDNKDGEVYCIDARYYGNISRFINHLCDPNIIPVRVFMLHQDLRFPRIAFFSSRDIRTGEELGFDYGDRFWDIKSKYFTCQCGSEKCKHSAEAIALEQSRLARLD
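G9a (20 nM) preincubated 15 min RT with compounds, then 500 nM biotinylated H3K9 peptide and 20 uM SAM added; 2 h RT reaction. Monomethyl-H3K9 product detected by AlphaScreen with anti-H3K9me1 antibody, streptavidin donor and anti-rabbit IgG acceptor beads.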
HP1b binding inh: HTS for Inhibitors of HP1-beta Chromodomain Interactions with Methylated Histone Tails. Chromobox protein homolog 1 (Homo sapiens), P83916. AlphaScreen HP1-beta / biotin-H3K9me3 peptide binding. Potency, µM (highest dose often 114 µM), inactives show top-dose activity change, negative = inhibition, hits mostly inhibitors. actives 0.56% (n = 390,000). AID 540317, 2011; also: nearly all actives have a fitted effect of over 70% in size
Target sequence (P83916 whole entry, looked up): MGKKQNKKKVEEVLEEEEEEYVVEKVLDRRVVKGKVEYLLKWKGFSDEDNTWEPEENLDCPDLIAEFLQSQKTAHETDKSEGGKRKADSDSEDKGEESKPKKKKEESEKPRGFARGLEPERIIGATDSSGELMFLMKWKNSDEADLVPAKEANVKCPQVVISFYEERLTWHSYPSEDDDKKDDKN
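Compound inhibition of the preformed complex between 50 nM HP1-beta and 50 nM biotinylated H3K9me3 peptide was read by AlphaScreen. Buffer was PBS pH 7.4 with 0.01% Tween-20. Incubations ran 30 min at room temperature, with 10 ug/mL donor/acceptor beads.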
PLK1 PBD inh: qHTS for Inhibitors of PLK1-PDB (polo-like kinase 1 - polo-box domain): Primary Screen; Plk1 PBD binding of FITC phosphopeptide, fluorescence polarization; Potency, µM, without a hit: max response, negative = inhibition, most hits filed as inhibitors; actives 2.8% (n = 360,000); AID 720504, 2013; also: series mostly up to about 57 µM; % is scaled to controls: 0 for no effect and ±100 for the full control effect; nearly all actives have a fitted effect of over 65% in size
An asterisk follows results filed as active; ? = inconclusive; nt = no result given; ! = a repeat was not active; [ ] = remark or other dose. Calls follow the shape of the dose curve; as a rule, active = well fitted curve in the direction sought with a large enough effect; inconclusive = small, poorly fitted or top-dose-only effect, or another doubt; inactive = no such curve, though single readings can be large; an effect the other way counts as inactive or inconclusive. Potency is read from the fitted curve at half-maximal effect.

SMILES	VDR inh	BAZ2B inh	JMJD2A Tudor	G9a block	HP1b binding inh	PLK1 PBD inh
COC(=O)N1C(=O)[C@](c2ccccc2)(C2CCCCC2)N1C(=O)OC	?	-29.8%	-10.7%	4.0%	67.0%	-15.6%
O=C(Nc1ccc(OCc2ccccc2)cc1)c1ccccc1	?	nt	-2.7%	11.6%	31.1%	-5.5%
COc1nc(-c2ccccc2)c2cc(C)ccc2n1	?	10.7%	?	nt	4.0%	21.2µM*
O=C(O)c1ccccc1N=Cc1c(O)n(-c2nccs2)c(=O)c2ccccc12	-20.3%	-18.8%	-21.6%	9.2%[59 µM]	-3.1%	?
COc1ccc(CN(Cc2ccccc2)C(=O)COC(C)=O)cc1COc1ccc(NC(C)=O)cc1	-0.7%	nt	-31.3%	nt	8.9%	nt
CCS(=O)(=O)Nc1ccc(Cc2ccc(NS(=O)(=O)CC)cc2)cc1	10.1%	7.0%	-7.1%	50.1µM*	18.9%	-14.0%
S=c1nc[nH]c2c1[nH]c1ccc(Cl)cc12	9.7%	-0.7%	4.47µM*	1.41µM*	71.9%	?
CC(=O)c1c(C)[nH]c(C(=O)Nc2cccc(C)n2)c1C	-9.8%	?	-20.5%	nt	34.2%	-3.9%
CCOC(=O)N1CCN(C(=O)C[C@@H]2C[C@@]3(C(=O)OCC)CCCC=C3N(CCC3=CCCCC3)C2=O)CC1	nt	nt	nt	nt	nt	-22.1%
CCc1noc(C)c1C(=O)NNC(=O)c1cc(OC)c(OC)c(OC)c1	8.6%	2.7%	1.3%	6.31µM*	29.2%	-2.0%
CCc1cccc(NC(=O)CCc2nc3sc4c(c3c(=O)[nH]2)CCCC4)c1	-13.0%	70.8µM*	?	-31.7%	6.0%	-5.2%
CC(=O)c1ccc(NS(=O)(=O)c2ccc3[nH]c4c(c3c2)CCCC4)cc1	15.5%	79.4µM*	?	?	-12.1%	nt
O=C(NCC1CCCO1)c1ccccc1NS(=O)(=O)c1cc([N+](=O)[O-])ccc1Cl (stereo unspecified)	-8.9%	nt	-18.1%	nt	33.9%	2.3%
Cc1ccc(O)c(C(=O)c2cc(C(=O)NCCc3ccccc3)c(=O)n(CCc3ccccc3)c2)c1	3.4%	-11.8%	-21.9%	-18.0%[59 µM]	-1.1%	-2.3%
COC(=O)C1=C(C(=O)OC)SC(=C2C(=S)C(C)(C)N(C(=O)C(C)C)c3ccccc32)S1	-15.5%	8.91µM*	11.2µM*	1.78µM*	7.08µM*	-12.5%
CCSc1oc(-c2ccco2)nc1S(=O)(=O)c1ccc(C)cc1	-5.6%	-30.7%	-12.6%	25.1µM*	28.9%	-20.2%
CCc1nn(CC(=O)N2CCN(c3cccc(C(F)(F)F)c3)CC2)c(=O)c2cccn12	-8.3%	70.8µM*	?	-34.8%[59 µM]	17.2%	nt
COc1ccccc1CNc1nc(C)c(C(C)=O)s1	-4.8%	?	-22.8%	11.2µM*	-19.0%	15µM*
CCOC(=O)/C(=N\Nc1ccccc1Cl)N(C)C1CCCCC1	-7.3%	-30.2%	-30.1%	10µM*	13.0%	?
COc1cccc(-n2c(=O)c3c(C)c(C(=O)N(C)C)sc3n(Cc3ccc(F)cc3Cl)c2=O)c1	19.6%	3.6%	-19.7%	0.4%[59 µM]	28.2%	nt
Cc1cs/c(=N\N=C2CCCCC2)n1Cc1ccco1	-23.7%	44.7µM*	?	?	?	-3.9%
CC1=CC(=O)c2ccccc2C1=O	3.55µM*!	?	10.1%	8.91µM*	32.6%	-2.1%
Cc1ccc2c(CC(=O)Nc3nnc(C(C)C)s3)coc2c1C	9.1%	0.0%	-0.7%	-2.0%[59 µM]	60.8%	nt
O=C1/C(=C/c2ccco2)SC(=S)N1CC1CCCO1 (stereo unspecified)	-2.6%	35.5µM*	25.1µM*	?	35.5µM*	-13.7%
C=C(C)C1CC=C(C(=O)O)CC1 (stereo unspecified)	-1.6%	nt	nt	-15.7%[59 µM]	nt	nt
SMILES	VDR inh	BAZ2B inh	JMJD2A Tudor	G9a block	HP1b binding inh	PLK1 PBD inh
Cc1cccc(-c2nsc(SCC(=O)NCc3ccco3)n2)c1	-7.8%	-9.3%	-22.1%	31.6µM*	-13.8%	21.2µM*
C/C=C(/C)C(=O)Nc1cccc(C2=NOC3(C2)C[C@H](C(N)=O)N(C(=O)Cc2ccc([N+](=O)[O-])cc2)C3)c1 (stereo partly specified)	-9.3%	-4.8%	-9.8%	-3.6%[59 µM]	30.8%	0.0%
CCN1CCN(c2ncc3c(n2)CCN(Cc2cc(Br)cs2)C3)CC1	-3.8%	50.1µM*	79.4µM*	22.4µM*	3.9%	nt
COc1cc(C(C2C(=O)CC(C)(C)CC2=O)C2C(=O)CC(C)(C)CC2=O)ccc1O	?	-12.4%	5.4%	37.8%[0.501 µM]	50.3%	?
CN1CC=C2C(C#N)=C(N)C(C#N)(C#N)C(Cc3ccccc3)C2C1 (stereo unspecified)	-6.9%	-8.0%	-12.5%	-29.3%[12.7 µM]	22.3%	?
COC(=O)CCC(=O)OC1(C)C(=O)C2=CN(CC(C)C)C(c3ccc(OC)cc3)=CC2=C(Br)C1=O (stereo unspecified)	nt	39.8µM*	nt	0.5%[12.7 µM]	nt	nt
COc1cc(/C=C2\C(=N)N3N=C(S(C)(=O)=O)SC3=NC2=O)ccc1OCCOc1ccc(C)cc1	8.0%	-31.7%	-18.5%	?	?	?
c1ccc(Nc2nnc(-c3cccnc3)s2)cc1	-22.0%	?	7.7%	-1.2%	17.6%	5.3%
CCC(C(=O)Nc1ccsc1C(=O)OC)c1ccccc1 (stereo unspecified)	18.3%	54.2%	82.4%	27.7%[59 µM]	120.6%	2.8%
COc1cc(/C=N/O)ccc1OCc1ccc(Cl)cc1	nt	-11.2%	nt	nt	nt	nt
Cc1ccc(OCc2nnc(SCc3nc4ccccc4[nH]3)n2Cc2ccco2)cc1	-10.5%	?	?	14.1µM*	11.4%	-5.5%
COc1ccc(NC(=O)CN(c2ccc(C)cc2)S(=O)(=O)c2cccc3nonc23)cc1OC	-10.6%	nt	-32.7%	?	5.7%	nt
Cc1ccc(S(=O)(=O)NCCCCCC(=O)Nc2ccccc2)cc1	-0.9%	-3.2%	6.4%	9.4%	20.1%	1.0%
CCOc1cc(C=C(C(=O)OC)C(=O)OC)ccc1OCc1ccc([N+](=O)[O-])cc1	?	-21.9%	-18.1%	-32.8%[59 µM]	21.1%	-18.5%
CCc1cccc(NC(=O)c2cc3c(=O)n(Cc4ccccc4)ccc3nc2C)c1	0.4%	-13.1%	-32.0%	-4.2%[59 µM]	?	nt
COc1cccc(N=Cc2c[nH][nH]c2=O)c1	?	-8.9%	56.2µM*	nt	-10.8%	26.7µM*
Cc1ccc2c(c1)c(=O)c(C(=O)c1ccncc1)cn2CC(=O)Nc1ccc(C(C)C)cc1	7.4%	0.7%	-28.1%	-15.9%[59 µM]	22.8%[57 µM]	nt
COc1ccc(CNC(=O)CCCSc2ccccc2)cc1	2.1%	4.2%	14.7%	49.3%	23.1%	1.2%
